TIM10 inh = TIM10 yeast growth inhibition | 330,000 tested, 1.4% active | inhibition, % at 10 µM | S. cerevisiae TIM10 strain growth, BacTiter-Glo luminescence, 24 h;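 active means inhibition of 40% or more at the single tested concentration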;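 further: wild-type TIM10 isogenic control strain grown at permissive 25 °C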
tim10-1 inh = growth inhibitors of tim10-1 mutant yeast | S. cerevisiae tim10-1 ts strain growth, BacTiter-Glo, 24 h | inhibition, % at 20 µM | 330,000 tested, 2.2% active;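 active means inhibition of at least 40%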;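 further: mutant grown at 25 °C; 0% = DMSO wells with yeast and 100% = wells holding no yeast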
PfHsp90 set2 = growth inhibition of yeast expressing Plasmodium Hsp90; S. cerevisiae expressing PfHsp90, BacTiter-Glo ATP, 48 h; yeast lacking PDR1 and PDR3 efflux regulators; inhibition, % at 9.4 µM; 310,000 tested, 0.32% active;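 active means every replicate shows inhibition above about 80%, whatever the replicate mean, limit read from the data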;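 further: 0% = DMSO neutral controls and 100% = 20 µM radicicol positive controls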
NALP3 yeast inh = blocks the NALP3 inflammasome reconstituted in yeast | Yeast reconstituted NLRP3/ASC/caspase-1, beta-gal luminescence, 24 h | inhibition, % at 10 µM | 330,000 tested, 0.39% active | AID 2825;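 active means inhibition of 50% or more; inactive means inhibition below 50%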;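 further: plate controls were induced DMSO wells for no effect and uninduced yeast grown without galactose for full effect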
tim23-1 inh = growth inhibitors of tim23-1 mutant yeast; AID 463212; S. cerevisiae tim23-1 growth, BacTiter-Glo luminescence, 24 h; 330,000 tested, 1.3% active; inhibition, % at 20 µM;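 active means growth inhibition of the mutant yeast at or above 50%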;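 further: temperature-sensitive mutant grown at 25 °C; plate controls were DMSO-treated mutant yeast for no effect and medium wells lacking yeast for full effect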
tim23-1 confirm = confirmation of tim23-1 mutant yeast growth inhibitors. shares compounds with tim23-1 inh. S. cerevisiae tim23-1 growth, BacTiter-Glo luminescence, 24 h. inhibition, % at 20 µM. 4,400 tested, 83% active;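 active means inhibition above about 39% in either of two replicate wells at 20 µM, limit read from the data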;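 further: temperature-sensitive tim23-1 mutant grown at 25 °C; 0% = DMSO wells with yeast and 100% = medium wells without yeast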
* marks the source's active call; other numbers are inactive results; / = not tested or not shown. Rows were chosen to be rich in hits. Some 3.7% of all compounds tested hit in one or more screens of this group.

SMILES | TIM10 inh | tim10-1 inh | PfHsp90 set2 | NALP3 yeast inh | tim23-1 inh | tim23-1 confirm
Cc1nn(-c2cccc(C(F)(F)F)c2)c(Cl)c1/C=N/Nc1cccc(C(=O)O)c1 | / | / | -3 | / | / | /
O=C(c1cc(C2CC2)nn1-c1ccccc1)N1CCN(c2ccccc2O)CC1 | 24 | 22 | -25 | 18 | 49 | /
CC1CC(C)CN(CCCNC(=O)c2ccc(CS(=O)(=O)Cc3cccc(Cl)c3)o2)C1 (stereo not drawn) | -1 | 0 | 5 | 15 | -14 | /
O=C(Nc1ccc(N2CCN(C(=O)c3ccco3)CC2)c(Cl)c1)c1cccs1 | 20 | 28 | 16 | 18 | 58* | 53*
CCOC(=O)c1cccc2c1-c1ccccc1/C2=N/O | 33 | 13 | -65 | -21 | 71* | 54*
Cc1nc2cc(C(=O)OCC(=O)Nc3cccc(Cl)c3)ccc2n1-c1ccccc1 | 16 | 12 | 49 | -1 | 53* | 30
Oc1c(Cl)cc(Cl)cc1C=Nc1ccc(Br)cc1 | 29 | 11 | 20 | 0 | 74* | 72*
CCC1CCCCN1S(=O)(=O)c1ccc(NC(=O)c2snnc2C)cc1 (stereo not drawn) | 8 | 37 | -30 | 10 | 31 | /
CCOC(=O)c1cccc(NC(=O)CCc2ccccc2)c1 | 9 | 21 | / | 6 | 61* | 26
O=C(/C=C/c1c[nH]c2ccccc12)c1cccc2ccccc12 | 37 | 25 | 4 | 30 | 54* | 62*
COc1cccc(CNC(=O)CCl)c1 | -2 | 0 | 7 | -37 | -4 | /
CC1CN(c2ccc([N+](=O)[O-])c(NCCOc3ccc(Cl)cc3)c2)CC(C)N1 (stereo not drawn) | 34 | 28 | 1 | 29 | 50 | /
C[C@H]1C(c2ccc(F)cc2)=NN(c2ccccc2)[C@@H]1CO | 16 | 31 | -22 | / | 51* | 30
COc1cccc(OC)c1C(=O)Nc1cccc(NC(=O)c2cccs2)c1 | 4 | 12 | 6 | 14 | 21 | /
Cc1ccc(-c2nnc(N3CCCCC3)c3ccccc23)cc1 | 36 | 38 | 12 | 6 | 54* | 53*
Cc1ccc2c(CSc3nncn3C)cc(=O)oc2c1C | 1 | -8 | 7 | 8 | -11 | /
O=c1c2ccccc2sc2nc(CCl)nn12 | / | / | -18 | / | / | /
Cc1c(Cl)cccc1NCC(=O)Nc1ccc(Cl)cc1F | 30 | 26 | 0 | 23 | 54* | 42*
Cc1cc(SCC(=O)N/N=C/c2ccc(O)cc2O)nc2ccccc12 | 28 | 18 | -5 | 23 | 51* | 52*
O=C1C(c2ccc(F)cc2)N(Cc2ccc3c(c2)OCO3)C(=O)CN1C1CCCC1 (stereo not drawn) | 15 | 29 | 9 | 3 | 27 | /
Cn1c(C=O)c(C#CC(C)(C)O)c2ccccc21 | 38 | 29 | 7 | 11 | 61* | 60*
COC(=O)Sc1nnc(-c2ccc(Br)cc2)o1 | 22 | 10 | / | -6 | 60* | 52*
O=C(Nc1cccc(Cl)c1)ON=C1c2ccccc2-c2ccccc21 | 8 | 17 | -5 | 4 | 62* | 46*
O=C(NCC(=O)N(c1cnc2ccccc2c1)C(C(=O)NC1CCCC1)c1ccncc1)c1ccco1 (stereo not drawn) | 13 | 2 | 4 | 13 | 68* | 9
O=[N+]([O-])c1ccccc1S(=O)(=O)Nc1cccnc1 | -4 | -17 | 15 | 24 | -10 | /
SMILES | TIM10 inh | tim10-1 inh | PfHsp90 set2 | NALP3 yeast inh | tim23-1 inh | tim23-1 confirm
COc1ccc(C(C[N+](=O)[O-])c2c(C)cc3ccccn23)c(OC)c1 (stereo not drawn) | 22 | 35 | 6 | 32 | 82* | 75*
COc1cccc(N/C=C/c2onc(C)c2[N+](=O)[O-])c1 | -2 | 19 | 14 | 13 | -11 | /
COc1ccc(-c2cn3c(C)c(C(=O)N4CCCc5ccccc54)sc3n2)cc1 | 0 | 20 | -17 | 32 | 53* | 59*
Cc1ccc(CSc2ncnc3c2cnn3-c2ccccc2)cc1 | -24 | -6 | 19 | -27 | -8 | /
CCC(CC)n1c(C)cc(=O)n1C(CC)CC | / | / | 0 | / | / | /
CN(c1ccc(C(=O)Nc2ccc(F)cc2F)cc1)S(=O)(=O)c1ccccc1 | -19 | 4 | -1 | 6 | 11 | /
CC(C)(C)C(=O)/C=c1\[nH]c(=O)/c(=C\c2ccc(F)cc2)s1 | 24 | 21 | 8 | 29 | 52* | 51*
